# About 79,000 compounds went through this panel and 15% of them were active in at least one assay; those are over-represented in the sample as a whole. Unmarked numbers belong to inactive results. Calls of active or inactive are those of the source. No stated cut-off is given here; in the data, active means growth inhibition above about 70%; inactive means the rest.
# Columns and labels:
# [1] = NCI Yeast Anticancer Drug Screen. Data for the rad50 strain (AID 155);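 further: 0% = growth of vehicle-only cultures of the same strain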; details: S. cerevisiae rad50 strain growth inhibition; at 50.0 µM; stronger effect = higher value
# Summary of the method: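 Genetically altered yeast (DNA repair pathway); compound treatment; growth inhibition vs vehicle ctrl.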
# [2] = NCI Yeast Anticancer Drug Screen. Data for the mec2-1 strain (AID 157); details: S. cerevisiae mec2-1 strain, at 50.0 µM, stronger effect = higher value
# Summary of the method: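 Vehicle-treated cultures served as reference for growth inhibition of compound-exposed mec2-1 yeast.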
# [3] = NCI Yeast Anticancer Drug Screen. Data for the sgs1 mgt1 strain (AID 161);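 further: 0% = growth of cultures given vehicle only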; details: S. cerevisiae sgs1 mgt1 strain, at 50.0 µM, stronger effect = higher value
# Summary of the method: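 Genetically altered yeast, compound exposure, growth inhibition relative to vehicle.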
# [4] = NCI Yeast Anticancer Drug Screen. Data for the cln2 rad14 strain (AID 165);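 further: 0% = growth equal to vehicle treated cultures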; details: S. cerevisiae cln2 rad14 strain, at 50.0 µM, stronger effect = higher value
# Summary of the method: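 Each compound was tested on cln2 rad14 yeast. Inhibition of growth was calculated against vehicle-exposed controls.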
# [5] = NCI Yeast Anticancer Drug Screen. Data for the bub3 strain (AID 167); details: S. cerevisiae bub3 mutant strain, at 50.0 µM, stronger effect = higher value
# Summary of the method: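 Yeast carrying a defined mutation is treated with each compound, and growth is compared with that of vehicle-exposed cells to give inhibition.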
# [6] = NCI Yeast Anticancer Drug Screen. Data for the mlh1 rad18 strain (AID 175); details: S. cerevisiae mlh1 rad18 strain growth inhibition; at 50.0 µM; stronger effect = higher value
# Summary of the method: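 Vehicle-treated cultures served as the reference for growth inhibition in a yeast strain carrying DNA damage repair alterations exposed to each compound.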
Compound,growth inhibition [1],growth inhibition [2],growth inhibition [3],growth inhibition [4],growth inhibition [5],growth inhibition [6]
CS(=N)(=O)CCC(N)C(=O)O (stereo not drawn) (tested in a mixture with another compound),4.7%,21.2%,-12.8%,-1.95%,17.8%,2.1%
CC1=C2C(=O)C(C)(C)C=C2C(=O)[C@](C)(O)C12CC2,66.4%,47.1%,68%,55.2%,-5.95%,5.4%
CCCc1c(C#N)c(S)[nH]c(=S)c1C#N,33.4%,20.4%,13.6%,-5.65%,4.55%,16.2%
O=[N+]([O-])c1ccc2nc(-c3ccc(S(=O)(=O)F)cc3)cc(Cl)c2c1,-19.1%,16.9%,4.45%,-12.4%,13.3%,-9.9%
C/C=C(\C)C1(CC)C(=O)NC(=O)N(C)C1=O (stereo not drawn),1.65%,1.7%,3.3%,-0.6%,-1.05%,-5.95%
NC1CCCC[C@H]1N.N[C@@H]1CCCC[C@@H]1N.O=C(P(=O)([O-])[O-])P(=O)([O-])[O-].[Pt+4].[Pt+4],20.2%,3.85%,-13.7%,2.7%,-6.6%,10.3%
c1ccc([Se+](c2ccccc2)c2ccccc2)cc1,16.8%,-46.5%,1.75%,-10.1%,-1.55%,17.9%
CCCCCCCCCCC(=O)O,0.25%,-2.2%,24.9%,-4.65%,-15.4%,15.2%
Clc1cc2nncc(N3CC3)c2cc1Cl,-3.25%,-24.4%,-3.75%,9.95%,-7.8%,-21.4%
CNC(=O)N1CN(c2ccccc2)C2(CCN(Cc3ccccc3)CC2)C1=O,-29.4%,-15.8%,-15.9%,-2.8%,-10.4%,-4.1%
Nc1ccc(N)cc1,10.9%,25.8%,-23.7%,-7.4%,-5.9%,-1%
CCOC(OCC)c1ccc(C(F)(F)F)cc1.[C-]#[O+].[C-]#[O+].[C-]#[O+].[Cr],14.2%,0.8%,25.8%,4.85%,20.4%,26.2%
CC1=C(C)CN(CCc2c[nH]c3ccccc23)C(C#N)C1 (stereo not drawn),0.6%,2.3%,3.95%,60.5%,11.9%,12.5%
CCCC/C=C/C=C/C=C/CCCCCCCC(=O)OCC(COC(=O)CCCCCCC/C=C/C1C=CC(CCCC)C(C(=O)O)C1C(=O)O)OC(=O)CCCCCCC/C=C/C=C/C=C/CCCC (stereo not drawn) (tested in a mixture with another compound),-10.8%,-20.1%,4.55%,-3.85%,7.6%,-0.45%
Cc1c([As](=O)(O)O)ccc2nc3c(C)c([As](=O)(O)O)ccc3nc12,24.5%,1.25%,15.4%,9.25%,2.4%,21.6%
CN(C)C(=O)Oc1cc(O)cc([N+](=O)[O-])c1,-5.45%,-11.1%,-10.8%,-6.35%,24.1%,-28.1%
N/C(N=P(c1ccccc1)(c1ccccc1)c1ccccc1)=N\[N+](=O)[O-],11.7%,15.8%,8.35%,4.65%,12.2%,-16.1%
CC1CS1 (stereo not drawn),-5.7%,4.8%,-10.1%,2.9%,12.2%,-11.1%
c1ccc(C(c2ccccc2)C2CCNCC2)cc1,29.1%,6.8%,3.2%,16.2%,32.6%,2.85%

Compound,growth inhibition [1],growth inhibition [2],growth inhibition [3],growth inhibition [4],growth inhibition [5],growth inhibition [6]
CCOc1cc(OCC)c(OCC)cc1/C=C/[N+](=O)[O-],90% (active),92.7% (active),93.7% (active),77% (active),89.5% (active),95.2% (active)
NC1=NC(N)=N1,1.95%,16.6%,-6.2%,-1.25%,14.2%,-13.2%
COc1ccc2[nH]cc(CCN(C)C)c2c1,4.8%,-24.8%,1.85%,17.1%,-1.6%,-9.85%
c1c2c(cc3c1OCO3)-c1cc3ccc4c(c3c[n+]1CC2)OCO4,9.2%,-9.1%,0.35%,4.9%,-48.5%,-52.5%
CC1(C)OC2(C)CCC1C1C2N1C(=O)c1ccccc1 (stereo not drawn),0.75%,-9.75%,5.25%,4.95%,19.2%,-6.2%
COc1cc(C2(C)CCCCC2)c(OC)cc1C1(C)CCCCC1,-8.1%,1.25%,23.4%,-69.2%,2.75%,9.15%
CC(=O)Nc1ccc(-c2ccccc2)cc1,39.7%,24.8%,46.6%,17.9%,-0.5%,32.9%
[C-]#[O+].[Cl][Ru]([Cl])([Cl])([Cl])[Cl],-7.05%,-8.95%,35%,-6.75%,11.3%,1.9%
c1cc(C[N+]23CN4CN(CN(C4)C2)C3)cs1,-5.75%,14.2%,3.95%,-7.65%,1.55%,-13.7%
OCCN=Cc1c[nH]c2ccccc12,-49.9%,-42.9%,-28.1%,3.85%,-42.5%,-13.9%
O=CNC(CSC(c1ccccc1)c1ccccc1)C(=O)O (stereo not drawn),0.25%,-5.55%,-10.9%,-26.4%,20.2%,4.4%
O=c1[nH]cc(N=Cc2ccccc2F)c(=O)[nH]1.[Cl][Pt][Cl],20.6%,6.15%,24.7%,26.9%,-0.2%,8.95%
O=S1(=O)OCCOS(=O)(=O)C1(Cl)Cl,-32.6%,-41.5%,-18%,-11.4%,-31.6%,-8.65%
O=C1C(=C(O)c2ccccc2)C(=O)c2ccccc21,-3%,1.65%,1.65%,-0.25%,-1.8%,12.3%
O=[As]c1ccc(C(=O)Cl)cc1 (stereo not drawn),-2.3%,-16.4%,-20.1%,2.15%,-25.3%,0.45%
ClCc1cccnc1,16.9%,-2.35%,5.25%,18.1%,3.6%,31.7%
CC(C)CCC1C(=O)NC(=O)NC1=O,-0.2%,-6.15%,-15.4%,8.1%,-4.05%,-1.15%
CN1CCOP(=O)(Oc2ccccc2)N1 (stereo not drawn),-46%,-17.4%,-26.1%,-64.2%,4.5%,-16.1%
O=C(O)c1cc([N+](=O)[O-])cc([N+](=O)[O-])c1,-3%,1.3%,2.75%,-34.2%,-30.9%,43.2%

# Reference: PubChem BioAssay (NCI)
